For 28 compounds, outcome and AC50 results are on record in PubChem BioAssay (EPA / NIEHS).

In assay [1] the target is Nuclear respiratory factor 1 (Homo sapiens) (UniProt Q16656). Put plainly: ATG_NRF1_CIS: Attagene CIS-FACTORIAL HepG2 Assay for human Nuclear Respiratory Factor 1 (NRF1) Orphan Gene (AID 2282987). To be noted: HepG2 NRF1 cis-element reporter, Attagene multiplex; actives raise or lower the signal. In outline:
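Endogenous NRF1-driven reporter transcription in transfected HepG2 cells after 24 h treatment. Readout: RT-PCR products, 6-FAM labelled and resolved by capillary electrophoresis; changes fitted both directions relative to DMSO.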

Assay [2] can be described thus: ATG_NFI_CIS: Attagene CIS-FACTORIAL HepG2 Assay for human Nuclear Factor I (NFI) (AID 2282989). To be noted: HepG2 cis-regulatory reporter, NFI response element transcription; actives raise or lower the signal. The essentials:
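Read-out: reporter mRNA via RT-PCR plus capillary electrophoresis with fluorescence detection. Transiently transfected HepG2 (endogenous TF activity on cis promoters), 24 h compound exposure; gain or loss of signal fitted against DMSO.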

The target in assay [3] is Myc proto-oncogene protein (Homo sapiens) (UniProt P01106). The experiment in a line: ATG_Myc_CIS: Attagene CIS-FACTORIAL HepG2 Assay for human Myelocytomatosis (Myc) Proto-Oncogene Transcription Factor (AID 2282990). The following applies: HepG2, Attagene cis-reporter transcription factor activity; actives raise or lower the signal. In outline:
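DMSO-normalised, bidirectionally fitted reporter mRNA signal. HepG2 cells transfected with cis reporter constructs, treated 24 h; transcripts detected by RT-PCR, 6-FAM primer extension and CE.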

A short description of assay [4]: ATG_NF_kB_CIS: Attagene CIS-FACTORIAL HepG2 Assay for human Nuclear Factor Kappa B (NF-kB) (AID 2282991). To be noted: HepG2 Attagene cis-factorial NF-kB reporter mRNA; actives raise or lower the signal. In outline: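 Readout is reporter transcript level, gain or loss versus DMSO, measured 24 h post-dose via RT-PCR, fluorescent labelling and capillary electrophoresis. Human HepG2 liver cells carried transiently transfected CIS reporter constructs reflecting endogenous factors.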

The nature of assay [5]: ATG_NRF2_ARE_CIS: Attagene CIS-FACTORIAL HepG2 Assay for human Nuclear Factor Erythroid 2 Related Factor 2 (NFR2) response to Antioxidant Response Elements (ARE) (AID 2282992). To be noted: HepG2 Attagene ARE/NRF2 reporter, transcription factor activity; actives raise or lower the signal. In outline:
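Multiplexed reporter mRNA profiling in HepG2 after a 24 h chemical exposure. Curves fitted in both directions relative to DMSO negative control.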

The nature of assay [6]: ATG_Oct_MLP_CIS: Attagene CIS-FACTORIAL HepG2 Assay for human Octamer-Binding Transcription Factor (Oct) (AID 2282993). The following applies: HepG2 Attagene cis-factorial Oct reporter, mRNA; actives raise or lower the signal. The essentials: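 Read-out: reporter mRNA via RT-PCR plus capillary electrophoresis of 6-FAM-labelled fragments. Transiently transfected HepG2, 24 h exposure, endogenous TF activity on cis elements. Gain or loss of signal fitted relative to DMSO.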

In assay [7] the target is Cellular tumor antigen p53 (Homo sapiens) (UniProt P04637). Put plainly: ATG_p53_CIS: Attagene CIS-FACTORIAL HepG2 Assay for human p53 Transcription Factor (AID 2282994). To be noted: HepG2 p53 cis-element reporter, Attagene mRNA; actives raise or lower the signal. The essentials: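 Multiplexed reporter mRNA assay in human HepG2 liver cells; cis-regulated units report endogenous factor activity. Values come from bidirectional curve fitting against DMSO negative control after 24 h treatment.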
Chain of Cellular tumor antigen p53 (Homo sapiens) (P04637 whole entry, looked up): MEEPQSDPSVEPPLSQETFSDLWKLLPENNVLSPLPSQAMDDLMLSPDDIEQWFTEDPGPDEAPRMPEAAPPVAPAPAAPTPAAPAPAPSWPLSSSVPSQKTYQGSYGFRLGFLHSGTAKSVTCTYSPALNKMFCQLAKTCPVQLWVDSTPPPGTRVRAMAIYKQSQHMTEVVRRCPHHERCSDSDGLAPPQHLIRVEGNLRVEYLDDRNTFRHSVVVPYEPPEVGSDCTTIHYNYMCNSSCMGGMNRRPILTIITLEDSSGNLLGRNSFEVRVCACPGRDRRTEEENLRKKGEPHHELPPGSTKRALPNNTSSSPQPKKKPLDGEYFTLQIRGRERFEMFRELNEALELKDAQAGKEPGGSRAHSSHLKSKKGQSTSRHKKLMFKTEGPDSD

Assay [8] in a line: BSK_3C_uPAR: BioMAP Diversity Plus: 3C Assay for Urokinase-type plasminogen activator receptor (uPAR) Biomarker Activity (AID 2282998). The following applies: BioMAP 3C HUVEC, uPAR biomarker ELISA; actives raise or lower the signal. In outline:
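HUVEC primary cells; 24 h post-dose; uPAR by ELISA; gain or loss of signal fitted bidirectionally vs DMSO baseline.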
In general terms: ELISA stands for enzyme-linked immunosorbent assay.

A short description of assay [9]: BSK_3C_VCAM1: BioMAP Diversity Plus: 3C Assay for Vascular cell adhesion molecule 1 (VCAM1) Biomarker Activity (AID 2282999). To be noted: BioMAP 3C HUVEC, VCAM1 ELISA, cytokine-stimulated; actives raise or lower the signal. The essentials: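 Human umbilical vein endothelial cells were dosed with compound for 24 h, after which cell-surface VCAM-1 was quantified by ELISA. Bidirectional curve fitting used DMSO as negative control and activity baseline.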

The nature of assay [10]: BSK_3C_TissueFactor: BioMAP Diversity Plus: 3C Assay for Tissue Factor Biomarker Activity (AID 2282997). The following applies: BioMAP 3C HUVEC, tissue factor biomarker readout; actives raise or lower the signal. In outline:
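Human vascular primary cells (umbilical vein endothelium) received test chemical; Tissue Factor was determined by ELISA at 24 h, and both gain and loss of signal versus DMSO were fitted.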

“And” between values parts separate entries of the source, which are not always exact repeats. Equal entries are not always repeated. The source made the active and inactive calls. The calls were made as follows: active = hit-call score of the fitted dose curve at least 0.9, where 1 is the maximum; inactive = score below 0.9.

Chain of Nuclear respiratory factor 1 (Homo sapiens) (Q16656 whole entry, looked up): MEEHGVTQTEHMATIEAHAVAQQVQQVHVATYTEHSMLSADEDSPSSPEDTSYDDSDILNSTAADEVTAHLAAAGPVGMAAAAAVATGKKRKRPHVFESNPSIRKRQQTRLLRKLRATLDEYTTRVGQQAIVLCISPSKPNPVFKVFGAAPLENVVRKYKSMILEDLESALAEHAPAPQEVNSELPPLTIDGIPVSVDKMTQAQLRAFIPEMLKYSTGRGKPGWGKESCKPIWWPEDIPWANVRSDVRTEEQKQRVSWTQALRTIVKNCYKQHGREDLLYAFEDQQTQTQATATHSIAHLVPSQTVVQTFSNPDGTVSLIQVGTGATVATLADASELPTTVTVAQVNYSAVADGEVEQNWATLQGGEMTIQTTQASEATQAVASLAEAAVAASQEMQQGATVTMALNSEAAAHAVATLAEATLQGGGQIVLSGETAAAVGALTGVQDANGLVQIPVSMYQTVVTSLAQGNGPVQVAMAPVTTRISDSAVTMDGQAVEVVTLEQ
Chain of Myc proto-oncogene protein (Homo sapiens) (P01106 whole entry, looked up): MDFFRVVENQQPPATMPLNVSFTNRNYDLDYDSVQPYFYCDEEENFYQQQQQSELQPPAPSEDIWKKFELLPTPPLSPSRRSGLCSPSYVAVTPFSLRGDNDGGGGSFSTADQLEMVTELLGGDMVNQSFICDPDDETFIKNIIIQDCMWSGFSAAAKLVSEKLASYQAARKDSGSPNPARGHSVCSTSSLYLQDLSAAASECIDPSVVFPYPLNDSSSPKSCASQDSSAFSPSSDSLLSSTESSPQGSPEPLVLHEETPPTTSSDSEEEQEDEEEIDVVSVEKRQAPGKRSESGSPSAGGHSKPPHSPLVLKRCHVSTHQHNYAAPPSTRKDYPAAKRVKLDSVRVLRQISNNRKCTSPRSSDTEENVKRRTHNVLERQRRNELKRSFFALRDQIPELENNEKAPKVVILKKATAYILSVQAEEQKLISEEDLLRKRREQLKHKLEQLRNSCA

As for `CCCCCCO`, the outcome in [1], in [2], in [3], in assay [4], in assay [5] and in assay [6] was inactive. Moreover, in assay [7], the compound was called inactive.
In the case of `CC(C)COC(=O)CC(C(=O)OCC(C)C)S(=O)(=O)O` (stereo not given), the result in [1], in assay [2], in assay [3], in assay [4], in assay [5] and in [6] was inactive. Moreover, the compound was classed as inactive in assay [7].
In the case of `CCN(CC)c1cccc(C)c1`, the compound was called inactive in assay [1], in assay [2], in assay [3], in assay [4], in assay [5] and in [6]. Further, the compound was classed as inactive in assay [7].
For `CCc1occc(=O)c1O`, the compound was classed as inactive in assay [1], in assay [2], in assay [3], in assay [4], in assay [5] and in [6]. The compound was called inactive in assay [7].
With `CC1CC(=O)CC(C)(C)C1` (stereo not given), the outcome in assay [1], in assay [2], in assay [3], in assay [4], in assay [5] and in assay [6] was inactive. Besides, the compound was classed as inactive in assay [7].
On to `Cc1ccccc1CCO`, for which the compound was classed as inactive in assay [1], in assay [2], in assay [3], in assay [4], in [5] and in assay [6]. Also, the compound was called inactive in assay [7].
With `Cc1cccc(C(C)(C)C)c1O`, the result in [1], in [2], in [3], in [4], in [5] and in assay [6] was inactive. Also, the compound was called inactive in assay [7].
With `CC=CC(=O)OCC(C)C`, the compound was classed as inactive in assay [1], in [2], in [3], in assay [4], in [5] and in assay [6]. The compound was called inactive in assay [7].
As for `CCCCOCCOC(=O)COc1ccc(Cl)cc1Cl`, the compound was called inactive in [1], in assay [2], in [3], in [4], in assay [5] and in assay [6]. For the same compound, the result in [7] was inactive.
For the compound `CC(CC(C)C)=NO`, the outcome in assay [1], in [2], in assay [3], in assay [4], in assay [5] and in assay [6] was inactive. Moreover, the call in [7] was inactive.
With `O=C(O)C(F)(F)C(F)(F)C(F)(F)C(F)(F)C(=O)O`, the compound was classed as inactive in [1], in [2], in assay [3], in assay [4], in assay [5] and in assay [6]. The outcome in assay [7], in [8] and in assay [9] was inactive.
By AC50 is commonly meant the concentration at which the activity in the assay is half-maximal. Take `CCCCCCOc1ccc(N)cc1`: the half-maximal activity concentration (AC50) in [1] and in assay [5] was 100 µM (active) throughout. The result in assay [2], in [3], in assay [4], in assay [6] and in [7] was inactive.
In the case of `C1CNCCN1`, the result in [1], in [2], in [3], in assay [4], in assay [5] and in assay [6] was inactive. The compound was classed as inactive in assay [7], in [8] and in assay [9].
With `CCCCCCC=O`, the compound was called inactive in [1], in assay [2], in [3], in assay [4], in [5] and in [6]. For the same compound, the outcome in assay [8] and in assay [9] was inactive.
Regarding `Fc1ccc(Br)cc1`, the call in assay [1], in assay [2], in assay [3], in assay [4], in [5] and in assay [6] was inactive. Also, the compound was called inactive in assay [7], in assay [8] and in assay [9].
As to `OCCCc1ccccc1`, the call in [1], in assay [2], in [3], in assay [4], in assay [5] and in [6] was inactive. Besides, the compound was classed as inactive in [7].
For `C=C(C)C(=O)OCCCCCCCCCCCC`, the outcome in assay [1], in assay [2], in assay [3], in assay [4], in assay [5] and in assay [6] was inactive. For the same compound, the outcome in assay [7], in assay [8] and in assay [9] was inactive.
Consider `O=C(O[C@@H]1Cc2c(O)cc(O)cc2O[C@@H]1c1cc(O)c(O)c(O)c1)c1cc(O)c(O)c(O)c1`, for which the compound was called inactive in assay [1], in assay [2], in assay [3], in [4], in assay [5] and in [6]. The compound was called inactive in assay [7].
Consider `N=C1C=CC(=C(c2ccc(N)cc2)c2ccc(N)cc2)C=C1`, for which the concentration at half-maximal activity (AC50) was 100 µM (active) in assay [1], 41.1 µM (active) in assay [4], 9.02 µM (active) in assay [5] and 33.4 µM (active) in assay [7]. Moreover, the call in assay [2], in [3] and in assay [6] was inactive.
As for `CC(=O)CC(=O)Nc1ccccc1C`, the outcome in [1], in assay [2], in assay [3], in assay [4], in assay [5] and in assay [6] was inactive. Moreover, the compound was called inactive in assay [7].
Regarding `CC1(C)CCC[C@]2(C)[C@H]3CC(=O)O[C@]3(C)CC[C@@H]12`, the outcome in [1], in assay [2], in assay [3], in [4], in assay [6] and in assay [7] was inactive. Also, the half-maximal activity concentration (AC50) in assay [5] was 30.3 µM (active).
On to `O=C(Cl)c1c(Cl)c(Cl)c(C(=O)Cl)c(Cl)c1Cl`, for which the result in assay [1], in assay [2], in [3], in assay [4], in assay [5] and in [6] was inactive. The outcome in assay [10], in assay [8] and in assay [9] was inactive.
Regarding `c1ccc(Nc2cccc3ccccc23)cc1`, the AC50 was 52.1 µM (active) in assay [1]; 50.1 µM (active) in assay [2]; 46.7 µM (active) in [3]; 33.4 µM (active) in assay [5]; 53.3 µM (active) in assay [6]; 57.1 µM (active) in assay [7]. Further, the concentration at half-maximal activity (AC50) in assay [10] was 36.1 µM (active) and 34.1 µM (active); in assay [8] it was 27.6 µM (active) and 24.7 µM (active); in assay [9] it was 36.8 µM (active) and 36.9 µM (active). Further, the outcome in assay [4] was inactive.
As to `O=C(C=Cc1ccccc1)OCCc1ccccc1`, the call in [1], in assay [2], in [3], in assay [4], in assay [6] and in assay [7] was inactive. In assay [5], the AC50 was 20.4 µM (active).
`C=CC(=O)OCCCCCCCC(C)C`: the call in [1], in assay [2], in [3], in assay [4], in assay [7] and in [8] was inactive. Besides, the AC50 in assay [5] is 58 µM (active); in assay [6] it was 121 µM (active); in assay [9], 13 µM (active).
As to `CCC(C)(O)CCCC(C)C` (stereo not given), the outcome in assay [1], in [2], in assay [3], in assay [4], in assay [5] and in [6] was inactive. Moreover, the result in assay [7] was inactive.
For the compound `CCCCCCOC(=O)CCCCC(=O)OCCCCCC`, the result in assay [1], in assay [2], in assay [3], in [4], in [5] and in [6] was inactive. For the same compound, the compound was classed as inactive in [7], in assay [8] and in assay [9].
Take `CCOC(=O)/C=C\C(=O)OCC`: the result in assay [1], in assay [2], in assay [3], in [4], in [6] and in [8] was inactive. Further, in assay [9], the result was inactive. Also, in [5], the AC50 is 11.4 µM (active).
